{"source": "PubChem BioAssay (NCATS)", "key": {"[1]": {"biological_target": "Cytochrome P450 3A4 (Homo sapiens) (UniProt P08684)", "sequence (P08684 whole entry, looked up)": "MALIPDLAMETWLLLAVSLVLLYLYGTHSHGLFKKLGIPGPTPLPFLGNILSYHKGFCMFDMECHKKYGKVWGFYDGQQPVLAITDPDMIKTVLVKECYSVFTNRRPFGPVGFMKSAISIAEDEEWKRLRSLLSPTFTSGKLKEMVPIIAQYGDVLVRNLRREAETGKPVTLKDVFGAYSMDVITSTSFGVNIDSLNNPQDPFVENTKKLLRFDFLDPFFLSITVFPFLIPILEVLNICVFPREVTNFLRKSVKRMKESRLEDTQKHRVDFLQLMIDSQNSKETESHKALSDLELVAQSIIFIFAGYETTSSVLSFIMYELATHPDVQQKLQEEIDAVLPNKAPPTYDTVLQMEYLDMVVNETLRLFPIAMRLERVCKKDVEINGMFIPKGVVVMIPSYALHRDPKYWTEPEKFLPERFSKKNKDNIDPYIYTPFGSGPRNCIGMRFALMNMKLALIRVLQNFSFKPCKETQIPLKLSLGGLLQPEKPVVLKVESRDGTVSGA", "assay": "qHTS Assay for Inhibitors and Substrates of Cytochrome P450 3A4 (AID 884); note: nearly all actives have a fitted effect of over 50% in size; note: potency is the fitted concentration of half-maximal effect; for activity change, negative = inhibition: series mostly up to about 57 µM", "in_short": "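Luminescent readout of luciferin produced by CYP3A4 (20 nM) dealkylation of Luciferin-PPXE, 25 uM (its KM). NADPH-driven reaction ran 60 min at RT after 10 min compound preincubation; data scaled to 57 uM ketoconazole as 100% inhibition.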"}, "[2]": {"assay": "Confirmation and Secondary Assay for Modulators of Hemoglobin Beta Chain Splicing at IVS2 654 locus (AID 910)", "in_short": "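HeLa cells stably expressing EGFP interrupted by β-globin IVS2-654 intron, seeded overnight in Opti-MEM/2% FCS, then treated 2 days at 37 °C. Restored splicing read as total peak GFP intensity per well by laser scanning cytometry (488 nm excitation, 500–520 nm emission); 500 nM antisense PNA as control.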"}, "[3]": {"assay": "Confirmation and Secondary Assay for Modulators of Hemoglobin Beta Chain Splicing at IVS2 705 locus (AID 930); note: series mostly up to about 46 µM", "in_short": "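HeLa cells stably carrying EGFP interrupted by mutant beta-globin intron 2 (IVS2-705) treated 2 days at 37C with compound; 500 nM antisense PNA as control. Correct splicing read as total peak GFP intensity per well by laser-scanning cytometry.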"}, "[4]": {"biological_target": "Cytochrome P450 2D6 (Homo sapiens) (UniProt P10635)", "sequence (P10635 whole entry, looked up)": "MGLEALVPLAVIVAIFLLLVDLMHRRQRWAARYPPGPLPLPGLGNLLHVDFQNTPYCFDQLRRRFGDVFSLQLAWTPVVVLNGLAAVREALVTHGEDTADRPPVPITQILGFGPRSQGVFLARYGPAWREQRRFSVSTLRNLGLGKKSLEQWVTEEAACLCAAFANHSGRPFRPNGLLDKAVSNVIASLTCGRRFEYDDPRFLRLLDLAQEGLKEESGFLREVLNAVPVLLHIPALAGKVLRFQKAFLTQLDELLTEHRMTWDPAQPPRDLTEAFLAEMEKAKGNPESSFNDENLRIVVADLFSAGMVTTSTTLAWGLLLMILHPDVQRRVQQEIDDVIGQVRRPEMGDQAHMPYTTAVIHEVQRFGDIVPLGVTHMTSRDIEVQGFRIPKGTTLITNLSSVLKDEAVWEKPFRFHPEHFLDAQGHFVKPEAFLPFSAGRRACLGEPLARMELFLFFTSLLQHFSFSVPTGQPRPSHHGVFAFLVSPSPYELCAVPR", "assay": "qHTS Assay for Inhibitors and Substrates of Cytochrome P450 2D6 (AID 891);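 note: luciferin methyl ether substrate demethylated by CYP2D6 with NADPH regeneration; nearly all actives have a fitted effect of over 60% in size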", "in_short": "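Luminescent read-out of luciferin formed by 5 nM human CYP2D6 demethylating 30 uM Luciferin-ME EGE (Km level) over 60 min at room temperature after NADPH regeneration addition. Data normalized to full inhibition by 1.43 uM quinidine.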"}, "[5]": {"biological_target": "Cytochrome P450 2C19 (Homo sapiens) (UniProt P33261)", "sequence (P33261 whole entry, looked up)": "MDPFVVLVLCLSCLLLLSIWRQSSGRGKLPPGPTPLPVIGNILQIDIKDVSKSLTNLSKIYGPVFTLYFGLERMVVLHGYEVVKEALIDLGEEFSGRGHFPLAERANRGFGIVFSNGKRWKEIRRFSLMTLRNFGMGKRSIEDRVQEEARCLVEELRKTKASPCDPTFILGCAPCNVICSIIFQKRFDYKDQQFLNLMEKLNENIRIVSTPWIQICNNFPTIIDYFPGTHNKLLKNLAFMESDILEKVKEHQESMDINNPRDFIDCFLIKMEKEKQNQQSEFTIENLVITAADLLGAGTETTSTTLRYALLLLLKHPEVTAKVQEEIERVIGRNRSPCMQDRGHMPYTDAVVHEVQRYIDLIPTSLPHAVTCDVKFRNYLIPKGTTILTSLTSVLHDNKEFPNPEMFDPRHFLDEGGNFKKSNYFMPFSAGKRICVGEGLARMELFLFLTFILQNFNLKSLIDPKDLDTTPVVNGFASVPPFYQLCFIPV", "assay": "qHTS Assay for Inhibitors and Substrates of Cytochrome P450 2C19 (AID 899); note: nearly all actives have a fitted effect of over 60% in size; note: potency is the fitted concentration of half-maximal effect", "in_short": "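Luminescent read-out of luciferin formed from Luciferin-H EGE (10uM, equal to KM). Enzyme 5nM in 50mM KPO4; compound added, 10 min at 37C, then NADPH regenerating system for 60 min at 37C. Full inhibition defined by 57uM ketoconazole.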"}, "[6]": {"biological_target": "Cytochrome P450 3A4 (Homo sapiens) (UniProt P08684)", "assay": "qHTS Assay for Activators of Cytochrome P450 3A4 (AID 885); note: nearly all actives have a fitted effect of over 65% in size", "in_short": "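Luminescent readout of luciferin formed from 25 uM Luciferin-PPXE (KM level) by 20 nM CYP3A4 in 200 mM KPO4, with 60 min NADPH-driven reaction at room temperature after 10 min compound exposure. Ketoconazole (57 uM) defined 100% inhibition.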"}, "[7]": {"assay": "qHTS Assay for Identification of Small Molecule Agonists for Hypoxia Response Element Signaling Pathway (AID 914; active = well fitted activation curve with a large enough effect in the signal ratio, with a control signal flat, not every such curve was filed as active; the % refers to the signal ratio)", "details": "ME-180 HRE-bla reporter, beta-lactamase ratio, CoCl2, 17 h; active compounds read high", "in_short": "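HRE-bla ME-180 cells with beta-lactamase reporter under hypoxia response element, compounds with EC50 CoCl2 for 17 hours at 37 C. CCF4 substrate, 460nm/530nm emission ratio gave %Activity; AC50 from titration series.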"}}, "note": "Several values for one entry are separate records, joined by “and”; a condition that tells them apart may be missing. Equal values may be shown once. Values without a mark were called inactive. Records with an inconclusive call do not appear. Entries that show only a call come without a potency. Activity calls are given as the source filed them. Unless noted, calls come from the whole dose curve; as a rule, active = well fitted curve in the direction sought with a large enough effect; inconclusive = small, poorly fitted or top-dose-only effect, or another doubt; inactive = no such curve, though single readings can be large; an effect the other way counts as inactive or inconclusive."}
{"molecule": "COc1ccc(/C=C/C(=O)c2cc(O)ccc2O)cc1", "values": [{"measurement": "Potency", "setting": "[1]", "value": "inactive"}, {"measurement": "outcome", "setting": "[2]", "value": "inactive"}, {"measurement": "outcome", "setting": "[3]", "value": "inactive"}]}
{"molecule": "CNC(=O)Oc1ccc2c(c1)[C@@]1(C)CCN(C)C1N2C", "note": "(stereo partly specified)", "values": [{"measurement": "Potency", "setting": "[1]", "value": "inactive"}, {"measurement": "outcome", "setting": "[2]", "value": "inactive"}]}
{"molecule": "CCOC(c1cc(OC)cc([N+](=O)[O-])c1OC)C(C)C(OC)[C@@H](C)/C=C/CC(=O)OC", "note": "(stereo partly specified)", "values": [{"measurement": "Potency", "setting": "[1]", "value": "3.98 µM (active)"}, {"measurement": "Potency", "setting": "[4]", "value": "inactive"}, {"measurement": "Potency", "setting": "[5]", "value": "1 µM (active)"}]}
{"molecule": "Cn1c(N)c(C(=O)COC(=O)c2cc(C3CC3)nc3ccccc23)c(=O)n(Cc2ccccc2)c1=O", "values": [{"measurement": "Potency", "setting": "[6]", "value": "inactive"}]}
{"molecule": "CCOC(=O)OCC1OC(c2ccccc2)C=CC1OC(=O)OCC", "note": "(stereo unspecified)", "values": [{"measurement": "activity change, negative = inhibition", "setting": "[1]", "value": "-18.7% [at 11.4 µM]"}, {"measurement": "Potency", "setting": "[4]", "value": "inactive"}, {"measurement": "Potency", "setting": "[5]", "value": "3.98 µM (active)"}]}
{"molecule": "CCOC(=O)OCC1OC(c2ccc(C(C)=O)cc2)C=CC1Oc1ccc(-c2ccccc2)cc1", "note": "(stereo unspecified)", "values": [{"measurement": "activity change, negative = inhibition", "setting": "[1]", "value": "-27.8% [at 11.4 µM]"}, {"measurement": "Potency", "setting": "[4]", "value": "inactive"}, {"measurement": "Potency", "setting": "[5]", "value": "inactive"}]}
{"molecule": "C=CCCCCCCCCCCCC(O)CC(O)COC(C)=O", "note": "(stereo unspecified) (tested in a mixture with another compound)", "values": [{"measurement": "Potency", "setting": "[1]", "value": "inactive"}, {"measurement": "outcome", "setting": "[2]", "value": "inactive"}, {"measurement": "outcome", "setting": "[3]", "value": "inactive"}]}
{"molecule": "NC(=O)c1cc[n+](CC2=C(C(=O)O)N3C(=O)C(NC(=O)C(c4ccccc4)S(=O)(=O)[O-])C3SC2)cc1", "note": "(stereo unspecified)", "values": [{"measurement": "Potency", "setting": "[1]", "value": "inactive"}, {"measurement": "outcome", "setting": "[2]", "value": "inactive"}]}
{"molecule": "O=C1[C@H]2O[C@@H]2[C@@H](O)[C@H]2[C@H]1CCn1c(=O)n(Cc3cc4c(cc3Cl)OCO4)c(=O)n12", "values": [{"measurement": "activity change, positive = activation", "setting": "[6]", "value": "-36.7% [at 11.4 µM]"}]}
{"molecule": "COC(=O)[C@@H]1C[C@H]2CC[C@H](O)C[C@H]2N1Cc1ccc(N2CCOCC2)cc1", "values": [{"measurement": "Potency", "setting": "[6]", "value": "inactive"}]}
{"molecule": "COC(=O)c1cccc(C23CC4(C2)[C@H](CN(Cc2ccc(-c5ccccc5)cc2)[C@@H]4c2ccccc2)C3c2ccc(C(F)(F)F)cc2)c1", "note": "(stereo partly specified)", "values": [{"measurement": "Potency", "setting": "[6]", "value": "inactive"}]}
{"molecule": "C=CC(C1=CC(=O)C(OC)=CC1=O)c1ccc(OC)cc1", "note": "(stereo unspecified)", "values": [{"measurement": "Potency", "setting": "[1]", "value": "25.1 µM (active)"}, {"measurement": "outcome", "setting": "[2]", "value": "inactive"}, {"measurement": "outcome", "setting": "[3]", "value": "inactive"}]}
{"molecule": "NC(C(=O)O)C(O)C(=O)O", "note": "(stereo unspecified)", "values": [{"measurement": "Potency", "setting": "[1]", "value": "inactive"}, {"measurement": "outcome", "setting": "[2]", "value": "inactive"}, {"measurement": "outcome", "setting": "[3]", "value": "inactive"}]}
{"molecule": "CSCCC(NC=O)C(=O)NC(CC(C)C)C(=O)NC(Cc1ccccc1)C(=O)O", "note": "(stereo unspecified)", "values": [{"measurement": "Potency", "setting": "[1]", "value": "inactive"}, {"measurement": "outcome", "setting": "[2]", "value": "inactive"}]}
{"molecule": "CCc1cc2c(nc1CC)CCN(CC/C(C)=N/O[C@@H](C)c1cn([C@H](CO)Cc3ccccc3)nn1)C2", "values": [{"measurement": "Potency", "setting": "[1]", "value": "3.16 µM (active) and 3.98 µM (active)"}, {"measurement": "activity change, positive = activation", "setting": "[6]", "value": "-78.5% [at 11.4 µM] and -65.5% [at 11.4 µM]"}, {"measurement": "activation", "setting": "[7]", "value": -4.74, "unit": "%"}]}
{"molecule": "COc1ccc(O[C@H]2C=C[C@@H](c3ccccc3)O[C@H]2CO/N=C(/C)CCC(=O)OC[C@@H]2O[C@H](c3ccccc3)C=C[C@@H]2Oc2ccc(OC)cc2)cc1", "values": [{"measurement": "Potency", "setting": "[1]", "value": "3.98 µM (active)"}, {"measurement": "activity change, positive = activation", "setting": "[6]", "value": "-65.1% [at 11.4 µM]"}, {"measurement": "activation", "setting": "[7]", "value": 3.42, "unit": "%"}]}
{"molecule": "CCc1cc2c(nc1CC)CCN(CC/C(C)=N/OC[C@@H](O)COCc1ccco1)C2", "values": [{"measurement": "activity change, positive = activation", "setting": "[6]", "value": "-38.2% [at 11.4 µM]"}]}
{"molecule": "COC(=O)c1ccc(C23CC4(C2)[C@H](CN(Cc2ccc(C(F)(F)F)cc2)[C@@H]4c2ccccc2)C3c2ccccc2)cc1", "note": "(stereo partly specified)", "values": [{"measurement": "Potency", "setting": "[6]", "value": "inactive"}]}
{"molecule": "Cc1ccc(S(=O)(=O)N[C@H]2COC(=O)[C@H](C)COC(=O)[C@H](C)NC(=O)C/C=C\\[C@H]2C)cc1", "values": [{"measurement": "activity change, positive = activation", "setting": "[6]", "value": "-41.3% [at 11.4 µM]"}]}
{"molecule": "COc1ccc(O[C@H]2C=C[C@@H](c3ccccc3)O[C@H]2CO/N=C2/[C@H]3O[C@@H]3[C@@H](O)[C@H]3[C@H]2CCn2c(=O)n(-c4ccccc4)c(=O)n23)cc1", "values": [{"measurement": "Potency", "setting": "[1]", "value": "3.16 µM (active)"}, {"measurement": "Potency", "setting": "[5]", "value": "2.51 µM (active)"}]}
{"molecule": "C[C@]12CCC3c4ccc(O)cc4CCC3C1CCC2OC(=O)CCC1CCCC1", "note": "(stereo partly specified)", "values": [{"measurement": "Potency", "setting": "[1]", "value": "inactive"}, {"measurement": "outcome", "setting": "[2]", "value": "inactive"}, {"measurement": "outcome", "setting": "[3]", "value": "inactive"}]}
{"molecule": "Cc1ccccc1OC1C=CC(C#Cc2ccc(Br)cc2)OC1CO", "note": "(stereo unspecified)", "values": [{"measurement": "activity change, negative = inhibition", "setting": "[1]", "value": "-26.7% [at 11.4 µM]"}, {"measurement": "Potency", "setting": "[4]", "value": "inactive"}, {"measurement": "Potency", "setting": "[5]", "value": "inactive"}]}
{"molecule": "COC(=O)C/C=C\\[C@@H](C)[C@@H](CO)NS(=O)(=O)c1ccc(C)cc1", "values": [{"measurement": "activity change, positive = activation", "setting": "[6]", "value": "-37.6% [at 11.4 µM]"}]}
{"molecule": "CO[C@H]1COC(=O)[C@H](Cc2ccccc2)NC(=O)C/C=C\\[C@@H](C)[C@H](OC)COC(=O)C/C=C\\[C@@H]1C", "values": [{"measurement": "activity change, positive = activation", "setting": "[6]", "value": "-59.6% [at 11.4 µM]"}]}
{"molecule": "COC(=O)c1ccc(CN2[C@H](C(=O)OC)C[C@@]3(O)[C@H](O)[C@H](O)[C@H](O)C[C@@H]23)cc1", "values": [{"measurement": "Potency", "setting": "[6]", "value": "inactive"}]}
{"molecule": "CCOC(=O)OCC1OC(c2ccccc2)C=CC1Oc1ccc(F)cc1C", "note": "(stereo unspecified)", "values": [{"measurement": "activity change, negative = inhibition", "setting": "[1]", "value": "-28.9% [at 11.4 µM]"}, {"measurement": "Potency", "setting": "[4]", "value": "inactive"}, {"measurement": "Potency", "setting": "[5]", "value": "2 µM (active)"}]}
{"molecule": "CC(=O)c1ccc(OC2C=CC(c3ccc(Cl)cc3)OC2CO)cc1", "note": "(stereo unspecified)", "values": [{"measurement": "activity change, negative = inhibition", "setting": "[1]", "value": "-21.5% [at 11.4 µM]"}, {"measurement": "Potency", "setting": "[4]", "value": "inactive"}, {"measurement": "Potency", "setting": "[5]", "value": "5.01 µM (active)"}]}
{"molecule": "CCOC(=O)OCC1OC(C#Cc2ccc(C(C)(C)C)cc2)C=CC1OC(=O)OCC", "note": "(stereo unspecified)", "values": [{"measurement": "activity change, negative = inhibition", "setting": "[1]", "value": "-12.4% [at 11.4 µM]"}, {"measurement": "Potency", "setting": "[4]", "value": "inactive"}, {"measurement": "Potency", "setting": "[5]", "value": "inactive"}]}
{"molecule": "COc1ccc(COC(=O)N/N=C2/C[C@@H](O)[C@@H](O)[C@@H]3[C@@H]4C(=O)N(c5cccc(Oc6ccccc6)c5)C(=O)[C@H]4CC[C@H]23)cc1", "values": [{"measurement": "Potency", "setting": "[1]", "value": "3.16 µM (active)"}, {"measurement": "activity change, positive = activation", "setting": "[6]", "value": "-68.2% [at 11.4 µM]"}, {"measurement": "activation", "setting": "[7]", "value": -10.1, "unit": "%"}]}
{"molecule": "COC(=O)c1cccc(C23CC4(C2)[C@H](CN(Cc2ccc(C(F)(F)F)cc2)[C@@H]4c2ccccc2)C3c2ccc(Cl)nc2)c1", "note": "(stereo partly specified)", "values": [{"measurement": "Potency", "setting": "[6]", "value": "inactive"}]}
{"molecule": "CO[C@H]1COC(=O)C/C=C\\[C@H](C)[C@@H](NS(=O)(=O)c2ccc(C)cc2)COC(=O)C/C=C\\[C@@H]1C", "values": [{"measurement": "Potency", "setting": "[1]", "value": "3.16 µM (active)"}, {"measurement": "Potency", "setting": "[4]", "value": "inactive"}]}
